Shown are actives, neighbours in structure and some others; about 8.3% of the full set was active somewhere.
MCF10A rerep: DNA re-replication induction in MCF 10a cells; 2.9% of 350,000 active; MCF 10A DNA re-replication, Hoechst nuclear intensity, 48 h; AID 624296; Potency, µM (highest dose often 46.1 µM), inactives show at the top dose activity, positive = re-replication, usual class: activators; also: potency is read from the fitted curve at half-maximal effect; % of control where 0% means no effect; nearly all actives have a fitted effect of over 50% in size
Giardia killer: kills Giardia lamblia; Giardia lamblia trophozoite viability; activity change, % at 7.66 µM, hits read low; 0.15% of 340,000 active; in the data active = activity change below about -80%; inconclusive = between about -30% and that limit;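 also: parasites exposed to compound for two days anaerobically before the ATP read; % is scaled to controls: 0 for no effect and ±100 for the full control effect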
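Giardia trophozoites, 100 cells per well, were exposed to compounds for 48 hrs at 37 deg C under anaerobic conditions; viability was then read as ATP content by bioluminescence after 15-30 min at room temperature.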
SW480 rereplic: induces DNA re-replication in SW480 colon adenocarcinoma cells. SW480 DNA re-replication, Hoechst DNA content imaging, 48 h. Potency, µM (highest dose often 46.1 µM), inactives show top-dose re-replication activation, most hits filed as activators. 1.8% of 340,000 active; also: potency is read from the fitted curve at half-maximal effect; % of control where 0% means no effect; nearly all actives have a fitted effect of over 55% in size
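250 cells/well; 23 nL cpd via pin tool; 48 hr, 37 C, 5% CO2; Hoechst 40 min; imager read of total nuclear intensity, ex 405/em 500-530 nm.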
Chronic BCR inh: blocks chronic active B-cell receptor signaling | ABC-DLBCL IkBa-CBG/CBR reporter, luminescence ratio, 4 h | Potency, µM (titrated, usually from 46.1 µM), without a hit: at the top dose activity change, negative = inhibition, actives largely listed as inhibitors | 0.05% of 340,000 active | AID 493014; active = well fitted inhibition curve with a large enough effect in the signal ratio, with a control signal flat, not every such curve was filed as active; inconclusive = small, poorly fitted or top-dose-only effect, or effect the other way, or a change in a side signal; the % refers to the signal ratio;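 also: potency is read from the fitted curve at half-maximal effect; plate controls were basal doxycycline-induced cells for no effect and cells given 10 µM MG132 for full effect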
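Cell line TMD8 (human ABC DLBCL), stably expressing tet-inducible CBG68-IkBa fusion and CBR; IMDM/0.5% FBS; cpd up to 46 uM; dox induction, 4 h, 37C/5% CO2; dual luminescence; green/red ratio; MG132 control.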
VP16 counter: counter-screen for ROR gamma inhibitors: Gal4-VP16 reporter; Potency, µM (top dose mostly 53.6 µM), without a hit: at the top dose activity, negative = inhibition, hits mostly inhibitors; Drosophila S2 Gal4-VP16 UAS-luciferase, luminescence, 20 h; 3.5% of 310,000 active;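 also: Gal4-VP16 expression switched on by copper sulfate through the metallothionein promoter; potency is read from the fitted curve at half-maximal effect; % is scaled to controls: 0 for no effect and ±100 for the full control effect; nearly all actives have a fitted effect of over 50% in size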
RORg inh: ROR gamma (mouse) transcription inhibition. Potency, µM (doses to about 53.6 µM), inactives show at the highest dose activity change, negative = inhibition, most hits filed as inhibitors. Drosophila S2 Gal4-RORgamma UAS-luciferase reporter, 20 h. AID 2551. 5.4% of 310,000 active. P51450; also: potency is read from the fitted curve at half-maximal effect; % is scaled to controls: 0 for no effect and ±100 for the full control effect; nearly all actives have a fitted effect of over 60% in size
Target sequence (P51450 whole entry, looked up, the tested form may be a part): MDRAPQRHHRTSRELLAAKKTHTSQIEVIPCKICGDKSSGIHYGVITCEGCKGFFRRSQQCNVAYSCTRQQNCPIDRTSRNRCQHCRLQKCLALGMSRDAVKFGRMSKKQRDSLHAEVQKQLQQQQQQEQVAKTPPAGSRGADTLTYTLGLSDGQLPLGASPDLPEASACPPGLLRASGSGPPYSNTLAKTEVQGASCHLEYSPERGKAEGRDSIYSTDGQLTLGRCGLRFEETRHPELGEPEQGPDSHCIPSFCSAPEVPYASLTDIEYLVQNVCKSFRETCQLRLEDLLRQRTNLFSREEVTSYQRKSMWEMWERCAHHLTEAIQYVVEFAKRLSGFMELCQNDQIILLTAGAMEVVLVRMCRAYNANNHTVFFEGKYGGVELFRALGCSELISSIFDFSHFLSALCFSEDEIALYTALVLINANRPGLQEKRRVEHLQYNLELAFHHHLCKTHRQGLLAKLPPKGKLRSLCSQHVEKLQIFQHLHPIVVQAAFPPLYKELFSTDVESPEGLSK
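Compounds are pin-transferred onto Drosophila Schneider cells expressing a copper-inducible Gal4–ROR gamma transactivation domain fusion. After 1 hr, copper sulfate is added to 700 uM final; luciferase is read 20 hr later.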
* = called active by the depositor; ? = inconclusive; · = no result shown; [ ] = dose if it differs, or a comment. Unless noted, calls follow the shape of the dose curve; as a rule, active = well fitted curve in the direction sought with a large enough effect; inconclusive = small, poorly fitted or top-dose-only effect, or another doubt; inactive = no such curve, though single readings can be large; an effect the other way counts as inactive or inconclusive.

SMILES	MCF10A rerep	Giardia killer	SW480 rereplic	Chronic BCR inh	VP16 counter	RORg inh
CC(Oc1ccccc1)C(=O)Nc1nnc(S(=O)(=O)N2CCCCC2)s1 (configuration not stated)	1.0%	-83.5*	-0.7%	16.4%	-9.2%	7.0%
CN(CCc1ccccc1)C(=O)c1cc(COc2ccc(F)cc2Cl)on1	0.7%	4.0	6.6%	1.2%	22.6%	?
Cc1cc(/C=C2\SC(=Nc3ccc(F)cc3)NC2=O)c(C)n1-c1ccc(S(N)(=O)=O)cc1	1.64µM*	12.7	8.2µM*	?	?	-24.4%
C/C(=N\OCC(=O)N/N=C/c1ccccc1O)c1cccs1	16.3%	7.5	?	3.2%	2.24µM*	1.12µM*
C/C(CCC(C)C)=N\NC(=S)NCc1ccccc1	2.0%	?	7.2%	?	?	3.98µM*
Oc1ccccc1N=Cc1c(O)ccc2oc3c(c12)CCCC3	?	13.8	2.4%	-4.0%	10µM*	3.16µM*
Cc1cccc(NC(=S)N2CCN(Cc3ccccc3)CC2)c1C	?	-3.4	11.4%	5.0%	?	8.91µM*
CN=c1scc(-c2cccs2)n1/N=C/c1ccc(O)c(O)c1O	7.5%	-92.5*	?	7.3%	1.41µM*	1.12µM*
CCNc1nc(NCC)nc(SCCOc2ccc(C)cc2)n1	20.6µM*	7.1	8.2%	?	?	?
O=C(NC1CCCCCC1)c1ccc([N+](=O)[O-])s1	?	?	18.4µM*	?	·	·
COc1cc(/C=N/Nc2nc(Nc3ccc(C)cc3)nc(-n3nc(C)cc3C)n2)cc(OC)c1OC	?	0.9	13µM*	?	?	-25.1%
Fc1ccc(N2CN(Cc3cccnc3)CNC2=S)cc1	-26.4%	8.3	-4.2%	-7.1%	-8.6%	-0.2%
CCC(C(=O)NC1CCCCCC1)n1nc(C)c2c(C)n(-c3ccccc3)nc2c1=O (configuration not stated)	3.5%	4.7	-0.3%	-1.6%	3.0%	23.0%
CN1CCOc2cc(S(=O)(=O)NCc3ccc(S(N)(=O)=O)cc3)ccc21	1.3%	-24.4	-10.5%	-12.0%	-0.8%	-16.5%
O=C(Nc1ccc(Cl)cc1)c1ccc(-c2ccccn2)s1	-0.9%	2.6	6.5%	-14.6%	-13.2%	-0.8%
COc1ccc(C(=O)Nc2cc(OC)cc3cccnc23)cc1	22.3%	0.4	-6.9%	?	3.2%	13.8%
CN(C)S(=O)(=O)c1cccc(NC(=O)CCCc2nc3ccccc3c(=O)[nH]2)c1	-2.6%	-7.7	-6.3%	?	·	·
CCOC(=O)C(C)/C(C)=N/NC(N)=S (configuration not stated)	10.5%	-1.3	5.4%	?	1.26µM*	0.708µM*
CCCCNc1c(-c2ccc(OC)c(Sc3ccc(OC)cc3)c2)nc2ccccn12	?	2.0	?	?	·	·
CCc1ccc(/C=C2\SC(=S)N(CCCC(=O)Nc3ccccc3C(=O)O)C2=O)cc1	13.7%	-2.1	2.6%	?	20µM*	5.01µM*
Cc1ccc(-n2c(C)cc(/C=N/NC(=O)c3ccncc3)c2C)cc1	4.4%	-5.1	-0.9%	1.8%	?	7.94µM*
Cc1ccc(-c2cc3nc(C)cc(NCc4ccco4)n3n2)cc1	5.17µM*	-20.1	?	?	?	?
CC(C)C1N=C(c2ccc3c(c2)OCO3)CC(c2ccccc2O)N1 (configuration not stated)	20.6µM*	-25.5	?	?	-1.5%	-27.0%
Nc1[nH]c(N=NC(=O)c2ccc(F)cc2)c2ccccc12	-54.9%	-0.1	-59.6%	?	14.1µM*	3.55µM*
CC(C)C[C@H]1CNC(=S)N1CC1CCN(CC2CCCC2)CC1	?	-10.6	0.0259µM*	·	·	·
SMILES	MCF10A rerep	Giardia killer	SW480 rereplic	Chronic BCR inh	VP16 counter	RORg inh
COc1cc2cc(C)nc(Cc3cccc4ccccc34)c2cc1OC	13µM*	-6.9	5.2%	?	-17.9%	?
Cc1cnn(CCC(=O)NNC(=S)NCC(C)C)c1	-2.6%	?	-3.1%	18.4µM*	3.16µM*	0.562µM*
S=C(NCCc1ccccn1)Nc1cc(Cl)cc(Cl)c1	?	27.5	5.6%	-0.4%	?	5.01µM*
CCCC[C@@H]1CNC(=S)N1CCC12CC3CC(CC(C3)C1)C2	16.4µM*	20.9	3.7%	9.1%	3.16µM*	0.562µM*
O=P(C1=C(N2CCOCC2)/C(=C\c2ccccc2)CC1)(N1CCOCC1)N1CCOCC1	-9.1%	-2.8	-3.8%	-2.7%	-3.1%	-14.4%
COc1cccc(/C=C/c2ccc3cccc(O)c3n2)c1OC	-13.9%	-12.9	?	?	5.62µM*	2.82µM*
FCCCOc1ccc(-c2nccc(-c3ccc(Cl)cc3)n2)cc1	15.6%	-11.5	-7.9%	-1.6%	15.7%	-0.1%
CCOc1ccc(N(C(C)C(=O)N2CCCC2)S(C)(=O)=O)cc1 (configuration not stated)	4.0%	-19.2	-5.6%	3.2%	-15.0%	6.5%
O=C(N/N=C/c1cc([N+](=O)[O-])ccc1O)c1cccc(N2CCCC2=O)c1	22.0%	47.9	9.2µM*	-1.0%	3.16µM*	2.24µM*
CCc1ccc(-c2nn(-c3ccccc3)cc2C2SCC(=O)N2Cc2ccco2)cc1 (configuration not stated)	?	5.8	4.5%	?	9.4%	32.7%
CC(=O)c1ccc(NC(=O)Nc2ccc(S(=O)(=O)N3CCCC3)cc2)cc1	11.6%	0.5	-11.1%	-0.2%	-6.2%	25.1%
C=CCn1c(-c2cccc([N+](=O)[O-])c2)n[nH]c1=S	?	-9.4	15.0%	1.2%	8.91µM*	2.24µM*
COc1cc(OC)cc(C(=O)NCC(=O)NC(C)c2ccccc2)c1 (configuration not stated)	-22.1%	11.0	3.9%	-0.4%	-19.5%	8.4%
CC(=O)C(Sc1nnnn1-c1ccc(O)cc1)c1ccccc1 (configuration not stated)	-5.6%	8.5	-6.5%	?	-6.5%	28.4%
O=c1[nH][nH]c(=O)n1-c1ccccc1	7.0%	-1.4	-2.3%	-11.7%	-5.1%	-4.8%
O=S(=O)(c1ccccc1F)N1CCN(Cc2cc3c(cc2Br)OCCO3)CC1	?	2.4	-5.8%	-1.1%	·	·
Clc1ccc(OC2CCN(Cc3nc(CC4CC4)no3)CC2)cc1	0.5%	-21.2	2.4%	-30.5%	-10.0%	?
C[C@H](CO)N1C[C@H](C)[C@@H](CN(C)S(C)(=O)=O)Oc2ccc(NC(=O)Cn3cnnn3)cc2C1=O	1.2%	10.0	?	-0.8%	·	·
